Test results as given in the supplement of paper PMC13380429.
A number with no mark means an inactive call.

Tested on: Vero E6 infected with SARS-CoV-2
Test: inhibition of SARS-CoV-2 cytopathic effect; higher = more antiviral protection, active = above 15
Conditions: 48 h

Row | SMILES | inhibition of SARS-CoV-2 cytopathic effect (1 nM) [%] | inhibition of SARS-CoV-2 cytopathic effect (8.33 nM) [%] | inhibition of SARS-CoV-2 cytopathic effect (100 nM) | inhibition of SARS-CoV-2 cytopathic effect (833.33 nM) | inhibition of SARS-CoV-2 cytopathic effect (10000 nM)
1 | CCCCCC(O)CCCC(=O)O (stereo not given) | -2.76 | -6.54 | -3.55% | -1.75% | -6.15%
2 | C[C@H]1NCc2cc(-c3ccc4c(=O)c(C(=O)O)cn(C5CC5)c4c3OC(F)F)ccc21 [garenoxacin] | -4.16 | -1.9 | 1.67% | 3.28% | 1.04%
3 | CCC(=O)NCC[C@@H]1CCc2ccc3c(c21)CCO3 [ramelteon] | 0.77 | -0.74 | -1.05% | 0.28% | -10.8%
4 | COc1ccc(CN2C(=O)C(=O)c3cc(OC(F)(F)F)ccc32)cc1 | -0.15 | 1.14 | 1.79% | 1.75% | 6.79%
5 | Cc1cccc(/C=N/Nc2cc(N3CCOCC3)n3nc(-c4ccncc4)cc3n2)c1 | 1.37 | 4.2 | 27.3% (active) | 19% (active) | 13.2%
6 | NC(=O)c1ccc(N(C(N)=O)c2c(F)cccc2F)nc1-c1ccc(F)cc1F | -0.41 | -1.25 | -4.38% | -0.33% | -1.52%
7 | CN1C(=O)CN=C(c2ccccc2)c2cc(Cl)ccc21 [diazepam] | -0.19 | 0.35 | 1.99% | 0.56% | 0.22%
8 | CN1CCN(c2ncc(-c3cc(Cl)cc(Cl)c3Cl)c(N)n2)CC1 [sipatrigine] | -3.16 | -4.99 | -2.74% | -3.24% | 2.7%
9 | CCn1cnc2c(Nc3cccc(Cl)c3)nc(N[C@@H]3CCCC[C@@H]3N)nc21 | -1.22 | 0.37 | 2.67% | 3.13% | -29.1%
10 | CC(C)(C)c1ccc(O)cc1 [4-tert-butylphenol] | -0.71 | 1.9 | -1.66% | 2.45% | 2.59%
11 | O=C(O)c1cc(C(=O)O)c(C(=O)N(Cc2cccc(Oc3ccccc3)c2)[C@H]2CCCc3ccccc32)cc1C(=O)O | 0.03 | -0.1 | -1.42% | -0.62% | 0.42%
12 | CC(=O)NC[C@H]1CN(c2ccc(N3CCOCC3)c(F)c2)C(=O)O1 [linezolid] | -5.81 | 4.06 | 2.87% | -0.71% | 3.13%
13 | CCNC(=O)[C@@H]1CCCN1C(=O)[C@H](CCCNC(=N)N)NC(=O)[C@H](CC(C)C)NC(=O)[C@@H](CC(C)C)NC(=O)[C@H](Cc1ccc(O)cc1)NC(=O)[C@H](CO)NC(=O)[C@H](Cc1c[nH]c2ccccc12)NC(=O)[C@H](Cc1c[nH]cn1)NC(=O)[C@@H]1CCC(=O)N1 [leuprolide] | -3.75 | 3.77 | 3.45% | 0.4% | -1.48%
14 | CC(=O)N[C@@H](CC(=O)O)C(=O)N[C@@H](CCC(=O)O)C(=O)O [spaglumic-acid] | -1.79 | -1.97 | -2.69% | -1.39% | -1.24%
15 | O=C(NCCCCCCNC(=O)ON=C1CCCCC1)ON=C1CCCCC1 | 2.1 | 0.56 | 1.93% | 2.74% | 2.7%
16 | COc1cc(Nc2ncc3c(n2)-c2ccc(Cl)cc2C(c2c(F)cccc2OC)=NC3)ccc1C(=O)O [alisertib] | -2.11 | 0.41 | -2.08% | 0.49% | -5.87%
17 | CC(C)(C)CC(=O)Nc1c(F)cc(C(=O)/N=c2\sccn2COP(=O)(O)O)cc1F | 0.06 | -0.74 | -3.11% | -0.94% | 2.91%
18 | COc1ccc2c(c1)c(CC(=O)N1CCOCC1)c(C)n2C(=O)c1ccc(Cl)cc1 | 0.39 | -0.48 | 1.8% | -0.58% | -0.85%
19 | CCN1C(=O)CNc2ncc(-c3ccc(-c4nc[nH]n4)nc3C)nc21 | 2.11 | 2.76 | 2.06% | 2.77% | -4.67%
20 | CN1C(=O)CCS(=O)(=O)C1c1ccc(Cl)cc1 (stereo not given) [chlormezanone] | -2.2 | -0.15 | 0.74% | 0.68% | 1.19%

Row | SMILES | inhibition of SARS-CoV-2 cytopathic effect (1 nM) [%] | inhibition of SARS-CoV-2 cytopathic effect (8.33 nM) [%] | inhibition of SARS-CoV-2 cytopathic effect (100 nM) | inhibition of SARS-CoV-2 cytopathic effect (833.33 nM) | inhibition of SARS-CoV-2 cytopathic effect (10000 nM)
21 | Cc1ccccc1C(C(=O)NC1CCCCC1)N(C(=O)Cn1ccnc1C)c1cccc(F)c1 (stereo not given) | -0.81 | -1.8 | 0.77% | 1.79% | -0.96%
22 | Cc1ccc(-c2ccc(C)cn2)nc1 [abametapir] | -4.6 | 1.76 | -1.42% | -3.2% | -1.76%
23 | Cc1cc(Nc2cc(N3CCN(C)CC3)nc(Sc3ccc(NC(=O)C4CC4)cc3)n2)n[nH]1 [tozasertib] | -0.96 | -0.86 | -0.22% | 0.2% | -4.18%
24 | CNC(=O)c1ccccc1Sc1ccc2c(/C=C/c3ccccn3)n[nH]c2c1 [axitinib] | -0.21 | -0.79 | 0.55% | 2.32% | 0.23%
25 | Oc1cc(O)c2c(c1)O[C@H](c1ccc(O)c(O)c1)[C@@H](O)C2 [cianidanol] | -1.29 | 0.71 | -1.15% | -0.95% | -2.3%
26 | CCOC(=O)C1=C[C@@H](OC(CC)CC)[C@H](NC(C)=O)[C@@H](N)C1 [oseltamivir-phosphate] | -2.66 | -6.65 | -4.22% | -6.18% | 0.67%
27 | Cc1cc(=O)n(-c2ccccc2)n1C [phenazone] | 1.97 | -0.88 | -1.01% | -0.52% | 0.53%
28 | C=C1/C(=C\C=C2/CCC[C@]3(C)[C@@H]([C@H](C)CC[C@@H](O)C(C)C)CC[C@@H]23)C[C@@H](O)C[C@@H]1O [tacalcitol] | -1.15 | -0.65 | 1.63% | 1.18% | 1.31%
29 | Cc1ccc(S(=O)(=O)c2ccc([N+](=O)[O-])o2)cc1 | 0.14 | 0.39 | 2.55% | 13.5% | -21.6%
30 | C#C[C@]1(O)CC[C@H]2[C@@H]3CCc4cc(OC5CCCC5)ccc4[C@H]3CC[C@@]21C [quinestrol] | -2.85 | -1.33 | -0.65% | 0.63% | 15.7% (active)
31 | CN[C@H]1CN(c2ccc3c(=O)c(C(=O)O)cn(-c4nccs4)c3n2)C[C@@H]1OC [voreloxin] | 0.95 | -1.14 | 2.62% | -0.72% | 0.56%
32 | CCOC(=S)SSC(=S)OCC [dixanthogen] | -1.96 | -1.61 | -1.47% | -0.83% | 1.23%
33 | CCC(COC(=O)c1cc(OC)c(OC)c(OC)c1)(c1ccccc1)N(C)C (stereo not given) [trimebutine] | -4.71 | -2.14 | -2.65% | -0.31% | 2.51%
34 | Cc1cc(O)ccc1Cl [chlorocresol] | -0.46 | 2.29 | 1.47% | 1.63% | 1.88%
35 | COc1ccc(CCC(=O)c2c(O)cc(O[C@@H]3O[C@H](CO)[C@@H](O)[C@H](O)[C@H]3O[C@@H]3O[C@@H](C)[C@H](O)[C@@H](O)[C@H]3O)cc2O)cc1O [Neohesperidin dihydrochalcone (Nhdc)] | -1.62 | -3.36 | -1.21% | 0.9% | -1.64%
36 | C[C@H](CSC(=O)c1ccccc1)C(=O)N1C[C@@H](Sc2ccccc2)C[C@H]1C(=O)O [zofenopril-calcium] | 0.93 | -2.52 | -3.63% | -4.57% | -1.54%
37 | CC(=O)OC/C=C(C)/C=C/C=C(C)/C=C/C1=C(C)CCCC1(C)C [retinyl-acetate] | -1.78 | 0.37 | -0.15% | 1.34% | 0.15%
38 | Cc1cc(NS(=O)(=O)c2ccc(N)cc2)no1 [sulfamethoxazole] | 2.98 | 0.81 | 0.9% | 0.68% | 0.81%
39 | CC(=O)NC1N=C(c2ccccc2)c2ccccc2NC1=O (stereo not given) | 0.39 | 1.87 | -0.74% | 0.99% | -0.69%
